KCNQ2 pot: potentiators of rat KCNQ2 potassium channel; O88943; CHO-K1 KCNQ2, FluxOR thallium flux fluorescence; hits give high values; B-score at 10 µM; actives 0.54% (n = 310,000); AID 2239;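 active = fluorescence ratio B-score at least 3 SD of library B-scores, with initial fluorescence B-score within 3 of them, cut at about 5.3 in these data; same plate scores as AID 2156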;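 note: B-score of peak minus minimum over baseline fluorescence ratio after K+ and Tl+ stimulus; positive B-score means potentiation of KCNQ2 with more thallium influx and brighter signal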
KCNQ2 inh: blocks the rat KCNQ2 potassium channel; O88943; CHO-K1 KCNQ2, FluxOR thallium flux, 20 min; hits give low values; B-score at 10 µM; actives 1.1% (n = 310,000); AID 2156;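 active = fluorescence ratio B-score at most minus 3 library SDs, with starting brightness B-score within 2 library SDs, cut at about -5.5 in these data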
* marks the source's active call; other numbers are inactive results. This is a sample that favours compounds with a hit; in the whole collection about 1.6% have one here.

Results for COc1ccc(/C=C2\C(=O)N(Cc3ccc(F)cc3)CC(=O)N2Cc2ccccc2)cc1 ?
KCNQ2 pot: -6.1; KCNQ2 inh: -6.1*

Results for CCCOC(=O)/C(=C\C=C\c1ccccc1)NC(=O)c1ccccc1 ?
KCNQ2 inh: inactive

Results for Cc1ccc2nc(CCc3nc4ccc(C)cc4[nH]3)[nH]c2c1 ?
KCNQ2 inh: inactive

Results for O=[N+]([O-])c1ccc(-c2n(-c3ccccn3)c3ccccc3[n+]2-c2ccccn2)cc1 ?
KCNQ2 inh: inactive

What do the screens show for `O=S(=O)(c1ccc(Cl)cc1)N1CCCC(C(F)(F)F)C1` (stereo not given)?
KCNQ2 pot: 0.02; KCNQ2 inh: inactive

What do the screens show for `O=C(NC(=S)N1CCN(Cc2ccc3c(c2)OCO3)CC1)c1cccc(Br)c1`?
KCNQ2 pot: 9.5*; KCNQ2 inh: inactive

What do the screens show for `COc1cccc(NC(=O)CN(C)C(=O)c2cccc(S(=O)(=O)N3CCN(c4ccccc4)CC3)c2)c1`?
KCNQ2 pot: 0.05; KCNQ2 inh: inactive

Results for CC1(C)CC(n2c(=S)[nH]c3ccccc3c2=O)CCO1 (stereo not given) ?
KCNQ2 pot: 0.74; KCNQ2 inh: inactive

Results for COc1ccc(NC(=O)c2cccc(N3C(=O)C4CC=C(C)CC4C3=O)c2)c(OC)c1 (stereo not given) ?
KCNQ2 inh: inactive

Results for O=C(COC(=O)C1(c2ccc(F)cc2)CCCC1)Nc1ncc(C(F)(F)F)cc1Cl ?
KCNQ2 pot: -7; KCNQ2 inh: -7*

Results for COc1ccc(C(=O)Nc2cc(OC)cc(OC)c2)cc1 ?
KCNQ2 pot: 4.4; KCNQ2 inh: inactive

What do the screens show for `Cc1ccc(NCc2nc(SCC(=O)Nc3ccccc3)n[nH]2)cc1`?
KCNQ2 inh: inactive

Results for COc1ccc(OC)c(NC(=O)C(=S)NC2CCCCC2)c1 ?
KCNQ2 pot: 0.98; KCNQ2 inh: inactive

Results for CCOc1ccc(NC(=O)CS(=O)(=O)c2cn(CC)c3ccccc23)cc1 ?
KCNQ2 pot: 1; KCNQ2 inh: inactive

Results for CCN(Cc1ccccc1)C(=O)c1cc(-c2ccc(OC)c(OC)c2)nc2ccccc12 ?
KCNQ2 pot: -6.4; KCNQ2 inh: -6.4*

How did CCOc1ccc(/C=C/C(=O)N(CC)CC(=O)Nc2ccc3c(c2)OCCO3)cc1OCC do in these assays?
KCNQ2 pot: 0.83; KCNQ2 inh: inactive

What do the screens show for `Cc1cc(C)c2[nH]c(O)c(N=NC(=S)NCC3CCCO3)c2c1` (stereo not given)?
KCNQ2 pot: 1.2; KCNQ2 inh: inactive

How did CCOC(=O)C1=C(C)NC(=S)NC1c1ccc(-c2ccc(Cl)cc2)o1 (stereo not given) do in these assays?
KCNQ2 pot: 7.8*; KCNQ2 inh: inactive

Results for CN(CC1CCOCC1)C(=O)CC1C(=O)NCCN1CC(c1ccccc1)c1ccccc1 (stereo not given) ?
KCNQ2 pot: -5.9; KCNQ2 inh: -5.9*

What do the screens show for `Cc1ccccc1NC(=S)NC(NC(=O)COc1ccccc1)C(Cl)(Cl)Cl` (stereo not given)?
KCNQ2 inh: inactive

How did COc1ccc([C@@H]2COc3c(ccc4c3C=CC(C)(C)O4)C2)c(OC)c1 do in these assays?
KCNQ2 pot: -6.3; KCNQ2 inh: -6.3*

Results for O=C(N/C(=C\c1ccc(Br)cc1)C(=O)N1CCOCC1)c1ccc([N+](=O)[O-])cc1 ?
KCNQ2 pot: -5.9; KCNQ2 inh: -5.9*

How did COCCN=C1Sc2nc3cc4c(cc3cc2CN1CC1CCCO1)OCO4 (stereo not given) do in these assays?
KCNQ2 inh: inactive

What do the screens show for `CN(CC(=O)Nc1ccc(F)c(F)c1F)C(=O)C1CCN(C(=O)Nc2ccccc2)CC1`?
KCNQ2 inh: inactive

Results for O=C1CCCCN1CCC(=O)N1CCCC(Nc2ccccc2)C1 (stereo not given) ?
KCNQ2 pot: 1.5; KCNQ2 inh: inactive

Results for COc1cccc(C(=O)NC(=S)Nn2cnnc2)c1OC ?
KCNQ2 pot: 0.66; KCNQ2 inh: inactive

How did COc1ccc(-c2ccc(/C=N/NC(=O)Cc3nnc(N)s3)o2)cc1Cl do in these assays?
KCNQ2 pot: -7.4; KCNQ2 inh: -7.4*

What do the screens show for `O=C(Nc1ccccc1C(=O)Nc1ccccc1C(=O)O)c1ccccc1`?
KCNQ2 pot: -5.9; KCNQ2 inh: -5.9*

What do the screens show for `Cc1ccc2c(c1)-c1ncc(C(=O)c3cc(Br)ccc3O)cc1CO2`?
KCNQ2 pot: -7.4; KCNQ2 inh: -7.4*

How did CCN1/C(=C/c2ccc3ccccc3[n+]2CC)C=Cc2ccccc21 do in these assays?
KCNQ2 pot: -15; KCNQ2 inh: -15*

How did Cc1ccc(C)c(NC(=O)CCOc2ccccc2)c1 do in these assays?
KCNQ2 pot: 0.68; KCNQ2 inh: inactive

How did Cc1occc1C(=O)Nc1ccc2c(c1)OCCO2 do in these assays?
KCNQ2 pot: 1.3; KCNQ2 inh: inactive

How did Cc1ccc(S(=O)(=O)N(C)CCCC(=O)Nc2ccc(C)cc2C)cc1 do in these assays?
KCNQ2 pot: 6.2*; KCNQ2 inh: inactive

How did COP(=O)(OC)c1nc(-c2cccc3ccccc23)oc1N1CCCCC1 do in these assays?
KCNQ2 inh: inactive

Results for O=c1c2c(n3nnnc3n1Cc1ccccc1)-c1ccccc1CC21CCCC1 ?
KCNQ2 inh: inactive

What do the screens show for `COc1ccc(N2C(=O)CC(NNC(=O)c3cccnc3)C2=O)cc1` (stereo not given)?
KCNQ2 inh: inactive

What do the screens show for `O=C1c2ccccc2C(=O)N1CC1c2ccccc2CCN1C(=O)CN1CCOCC1` (stereo not given)?
KCNQ2 inh: inactive

What do the screens show for `C=CCN(CC=C)C(=S)NC(=O)c1ccc([N+](=O)[O-])cc1`?
KCNQ2 pot: 7.2*; KCNQ2 inh: inactive

How did CCC(C(=O)N1CCN(c2cccc(Cl)c2)CC1)c1ccccc1 (stereo not given) do in these assays?
KCNQ2 pot: -5.6; KCNQ2 inh: -5.6*

Results for CC(C(=O)N1CCCCC1)n1ncn2cccc2c1=O (stereo not given) ?
KCNQ2 pot: 0.51; KCNQ2 inh: inactive

How did CCOC(=O)c1c(NC(=O)CSc2nc3ccc(OC)cc3[nH]2)sc2c1CC(C)(C)NC2(C)C do in these assays?
KCNQ2 pot: 0.32; KCNQ2 inh: inactive

Results for Cc1cc(Br)c2c(c1)C(O)(N1CCCCC1C)C(=O)N2 (stereo not given) ?
KCNQ2 pot: 0.47; KCNQ2 inh: inactive

How did Cc1cc(NC(=O)COC(=O)[C@H](Cc2c[nH]c3ccccc23)NC(=O)c2ccc(F)cc2)no1 do in these assays?
KCNQ2 pot: -7.2; KCNQ2 inh: -7.2*

How did CCc1noc(C)c1C(=O)N1CCCSC1=Nc1ccccc1C(C)C do in these assays?
KCNQ2 pot: -5.7; KCNQ2 inh: -5.7*

What do the screens show for `O=[N+]([O-])c1cccc(S(=O)(=O)Nc2ccc(-c3ccc(N4CCOCC4)nn3)cc2)c1`?
KCNQ2 inh: inactive

Results for CC(C)CCN(C(=S)Nc1cccc(C(F)(F)F)c1)C(C)c1ccccn1 (stereo not given) ?
KCNQ2 pot: -6.1; KCNQ2 inh: -6.1*

Results for Cc1ccc(C)c(C(=O)CSc2nnc(C)s2)c1 ?
KCNQ2 pot: 1.6; KCNQ2 inh: inactive

Results for CC(Oc1ccc(Br)cc1)C(=O)Nc1cc(S(=O)(=O)N2CCOCC2)ccc1N1CCCC1 (stereo not given) ?
KCNQ2 inh: inactive

Compound activity (PubChem BioAssay)
